Source: PubChem BioAssay (NCI)
This is part of a sample that, as a whole, favours compounds with a hit. Of some 79,000 tested, about 15% had one in any assay. Cut-off read from the data, not from the text of the source: active = growth inhibition above about 70%; inactive = the rest.

How the values were obtained:
[1] = NCI Yeast Anticancer Drug Screen. Data for the rad50 strain (AID 155);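 note: 0% = growth of vehicle-only cultures of the same strain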; settings: S. cerevisiae rad50 strain growth inhibition; at 50.0 µM; active compounds read high
In short: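 Readout: growth inhibition relative to vehicle-treated cultures. Compound exposure was carried out in a genetically defined yeast strain deficient in DNA damage repair.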

[2] = NCI Yeast Anticancer Drug Screen. Data for the mec2-1 strain (AID 157); settings: S. cerevisiae mec2-1 strain, at 50.0 µM, active compounds read high
In short: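 Test agents were screened against the mec2-1 yeast strain, with defined DNA repair or cell cycle alteration. Growth was scored as inhibition against vehicle-only controls.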

[3] = NCI Yeast Anticancer Drug Screen. Data for the sgs1 mgt1 strain (AID 161);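 note: 0% = growth of cultures given vehicle only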; settings: S. cerevisiae sgs1 mgt1 strain, at 50.0 µM, active compounds read high
In short: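 Inhibition of yeast growth, normalised to vehicle-treated controls, is reported for a strain bearing genetic alterations in DNA damage repair.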

[4] = NCI Yeast Anticancer Drug Screen. Data for the cln2 rad14 strain (AID 165);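 note: 0% = growth equal to vehicle treated cultures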; settings: S. cerevisiae cln2 rad14 strain, at 50.0 µM, active compounds read high
In short: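 Growth of compound-exposed yeast (cln2 rad14 genotype) measured and expressed as inhibition relative to vehicle.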

[5] = NCI Yeast Anticancer Drug Screen. Data for the bub3 strain (AID 167); settings: S. cerevisiae bub3 mutant strain, at 50.0 µM, active compounds read high
In short: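 Readout: yeast growth inhibition, expressed relative to vehicle-only wells. The test organism is a mutant strain from a panel with lesions in DNA repair or checkpoint genes.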

[6] = NCI Yeast Anticancer Drug Screen. Data for the mlh1 rad18 strain (AID 175); settings: S. cerevisiae mlh1 rad18 strain growth inhibition; at 50.0 µM; active compounds read high
In short: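 In this whole-cell yeast screen, a strain with altered DNA damage repair is challenged with compound, and its growth is measured against matched vehicle-treated controls.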

Measured: growth inhibition

O=C(O)C(CO)N=Cc1nc(-c2ccccc2)oc1O (stereo not given)
inactive: [1] 0.2% | [2] 6.05% | [3] 12.4% | [4] 9.25% | [5] -6.25% | [6] -11.8%

O=c1oc2c3ccc4ccccc4c3n(Cc3nc4ccccc4[nH]3)c2c2ccccc12
inactive: [1] 22.1% | [2] 12.2% | [3] 19.7% | [4] 28.6% | [5] 14.6% | [6] 25.2%

CC(CO)N1CCCCCC1 (stereo not given)
inactive: [1] -20.4% | [2] -15.7% | [3] 5.9% | [4] -17.7% | [5] 10.7% | [6] -9%

CCCCCC(O)c1ccc2c(c1)OCO2 (stereo not given)
inactive: [1] 13.8% | [2] 12.9% | [3] 10.4% | [4] 2.2% | [5] -8.85% | [6] 0%

CC(=O)Nc1cc(C(C)=O)ccc1O
inactive: [1] 0.95% | [2] -0.5% | [3] -3.95% | [4] -32.7% | [5] -14% | [6] 6.6%

c1scc2c1COCCOCCOCCOCCOCCOCCOC2
inactive: [1] -21.7% | [2] -14.8% | [3] 10.4% | [4] 5.05% | [5] 6.3% | [6] -6.9%

CCOc1cc(/C=C2/C=C(c3ccc(OC)cc3)OC2=O)ccc1O
inactive: [1] -13.9% | [2] 0.5% | [3] 4.5% | [4] -19.1% | [5] 2.75% | [6] -0.7%

c1ccc2oc(C34OC5CC(CC(C5)O3)O4)nc2c1
inactive: [1] 24.8% | [2] 13.2% | [3] 21.9% | [4] 11.1% | [5] 0.5% | [6] 10%

Cc1cc(C)c(NC(N)=S)cc1C
inactive: [1] 7.65% | [2] -23.2% | [3] -5.35% | [4] -7.7% | [5] -5.55% | [6] 7.55%

CCCCCCCCCCCCNc1ncnc2c1cnn2C
inactive: [1] -9.1% | [2] -14.4% | [3] -1.25% | [4] -47.2% | [5] 23.9% | [6] -25.2%

CSc1nc(SC)c2nc(SC)n(-c3ccccc3)c2n1
inactive: [1] -2.7% | [2] -16.1% | [3] 7.85% | [4] -10.3% | [5] 3.85% | [6] -2.75%

Cc1ccc(S(=O)(=O)N2CCSCCSCCSCCSCC2)cc1
inactive: [1] -1.3% | [2] -0.1% | [3] 7.1% | [4] 10.6% | [5] -8.9% | [6] -39.1%

O=C(NC1CCCCC1NC(c1ccccc1)(c1ccccc1)c1ccccc1)C(=O)NC1CCCCC1NC(c1ccccc1)(c1ccccc1)c1ccccc1 (stereo not given)
inactive: [1] -33.9% | [2] -22.4% | [3] -13.7% | [4] 12.1% | [5] -10.1% | [6] -2.35%

O=[N+]([O-])c1ccc(Cl)c(N=Nc2ccccn2)c1
inactive: [1] 20.2% | [2] -14.9% | [3] 21.4% | [4] -36.9% | [5] -10% | [6] 18.6%

CCCCC(C(O)c1ccc(C(C)C)cc1)N(CC)CC (stereo not given)
inactive: [1] 56.2% | [2] 34.1% | [3] 53.9% | [4] 9% | [5] 62.2% | [6] 38%

C(=N[C@H]1CCCC[C@H]1N=Cc1ccc[nH]1)c1ccc[nH]1
inactive: [1] 14.8% | [2] -3.6% | [3] 8.75% | [4] 3.45% | [5] 13.9% | [6] 20.7%

CN1C2CCC1CC(OC(c1ccccc1)c1ccccc1)C2 (stereo not given)
inactive: [1] 11.1% | [2] 4.05% | [3] -15.4% | [4] 0.25% | [5] 2.7% | [6] 5.1%

Cn1c(=O)c(Br)c(C=O)n(CCO[N+](=O)[O-])c1=O
inactive: [1] -8.25% | [2] 32% | [3] 3.85% | [4] 15.6% | [5] 38.6% | [6] -27.6%

Fc1ccccc1/C=C/c1cnnc2ccccc12
inactive: [1] 19.9% | [2] 11.1% | [3] 16.1% | [4] -20.4% | [5] 5.2% | [6] 3.15%

CCC1=CCC(P(=O)(c2ccccc2)c2ccccc2)CC1C (stereo not given)
inactive: [1] -28.8% | [2] -16.4% | [3] -0.15% | [4] 12.6% | [5] 0.15% | [6] -19.8%
